PubChem BioAssay (NCATS)
Inconclusive results are not listed. Calls of active or inactive are those of the source. Calls come from the whole dose curve; as a rule, active = well fitted curve in the direction sought with a large enough effect; inconclusive = small, poorly fitted or top-dose-only effect, or another doubt; inactive = no such curve, though single readings can be large; an effect the other way counts as inactive or inconclusive. Where a SMILES comes first, the peptide text is derived from it. Bridges are numbered along the chain shown (N, C = ends). [ ]: non-standard residue; d: D form. The star is where a group is joined. X2 = CC[C@H](C)CCCCC(=O)*; Dab = NCC[C@H](N)C(=O)O

How the values were obtained:
[1] = qHTS Assay for Identifying Gametocytocidal Compounds (AID 743244);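 note: actives lower the fluorescent signal which means gametocytes are killed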; conditions: P. falciparum 3D7 stage III-V gametocytes, alamarBlue, 72 h; max response: stronger effect = lower value
How it was run: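 P. falciparum 3D7 stage III–V gametocytes (20,000 cells/well) were exposed to compounds for 72 h at 37 °C, 5% CO2. AlamarBlue was then added for 24 h; decreased resorufin fluorescence (Ex 525/Em 598 nm) indicated loss of viability.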

[2] = qHTS assay to identify small molecule inhibitors of chordoma cells - UCH-1 (AID 1259355); note: nearly all actives have a fitted effect of over 55% in size
How it was run: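 Seed 800 cells per well; incubate overnight at 37 C, 5% CO2. Add test compounds (15 concentrations), then the auranofin–topoisomerase-agent combination. Incubate 48hr, add CellTiter-Glo, wait 30min, read luminescence.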

[3] = qHTS assay to identify small molecule inhibitors of chordoma cells - UCH-2 (AID 1259356); note: series mostly up to about 46 µM
% is set by controls: 0 for no effect and ±100 for the full control effect.

CC[C@H]1NC(=O)[C@@H](NC(=O)c2ncccc2O)[C@@H](C)OC(=O)[C@H](c2ccccc2)NC(=O)[C@@H]2CC(=O)CCN2C(=O)[C@H](Cc2ccccc2)N(C)C(=O)[C@@H]2CCCN2C1=O
inactive: max response [1] 3.22% | Potency [2] | Potency [3]

OC[C@@H](O)C(O)[C@H](O)CO
inactive: max response [1] 3.78% | Potency [2] | Potency [3]

Nc1nc(/C(=C/CC(=O)O)C(=O)N[C@@H]2C(=O)N3C(C(=O)O)=CCS[C@H]23)cs1
inactive: max response [1] -2.9% | Potency [2] | Potency [3]

CC1CCCCN1CCCOC(=O)c1ccccc1 (stereo not drawn)
inactive: max response [1] 6.88% | Potency [2] | Potency [3]

CNC(=O)c1c(I)c(C(=O)NCC(=O)Nc2c(I)c(C(=O)O)c(I)c(C(=O)NCCO)c2I)c(I)c(N(C)C(C)=O)c1I
inactive: max response [1] 1.95% | Potency [2] | Potency [3]

CC(C)CCCC(C)NC(C)C (stereo not drawn)
inactive: max response [1] 15.9% | Potency [2] | Potency [3]

Cc1c(C)c2c(c(C)c1OC(=O)CCC(=O)O)CC[C@@](C)(CCC[C@H](C)CCC[C@H](C)CCCC(C)C)O2
inactive: max response [1] -1.05% | Potency [2] | Potency [3]

CC(=NCc1ccccc1)c1ccccc1O
inactive: max response [1] -2.19% | Potency [2] | Potency [3]

O=C(O)Cc1cc(I)c(Oc2ccc(O)c(I)c2)c(I)c1
inactive: max response [1] 10.9% | Potency [2] | Potency [3]

CC[C@H](C)CCCCC(=O)N[C@@H](CCN)C(=O)N[C@H](C(=O)N[C@@H](CCN)C(=O)N[C@H]1CCNC(=O)[C@@H]([C@H](C)O)NC(=O)[C@H](CCN)NC(=O)[C@H](CCN)NC(=O)[C@H](CC(C)C)NC(=O)[C@@H](CC(C)C)NC(=O)[C@H](CCN)NC1=O)[C@@H](C)O (X2-[Dab]T[Dab][Dab][Dab][dL]L[Dab][Dab][dT]; lactam 4-C)
inactive: max response [1] -2.93% | Potency [2] | Potency [3]

NCC(O)CC(=O)O (stereo not drawn)
inactive: max response [1] 10.8% | Potency [2] | Potency [3]

C=CCOc1ccc(CC(=O)O)cc1Cl
inactive: max response [1] 22.7% | Potency [2] | Potency [3]

O=C(O)Cc1nn(Cc2ccc(Br)cc2F)c(=O)c2ccccc12
inactive: max response [1] -4.01% | Potency [2] | Potency [3]

CC(C)[C@H](N)C(=O)OCC(CO)OCn1cnc2c(=O)[nH]c(N)nc21 (stereo partly drawn)
inactive: max response [1] -1.87% | Potency [2] | Potency [3]

O=C(O)CN(CC(=O)O)CC1=CC2C(=CC1=O)Oc1cc(O)c(CN(CC(=O)O)CC(=O)O)cc1C21OC(=O)c2ccccc21 (stereo not drawn)
inactive: max response [1] 5.31% | Potency [2] | Potency [3]

C[C@H](CCCC(C)(C)O)[C@H]1CC[C@H]2[C@@H]3CC=C4C[C@@H](O)CC[C@]4(C)[C@H]3CC[C@]12C
inactive: max response [1] -7.2% | Potency [2] | Potency [3]

CC(C)C[C@H](NC(=O)[C@@H](Cc1c[nH]c2ccccc12)NC(=O)[C@H](Cc1ccc(O)cc1)NC(=O)[C@H](CO)NC(=O)[C@H](Cc1c[nH]c2ccccc12)NC(=O)[C@H](Cc1cnc[nH]1)NC(=O)[C@@H]1CCC(=O)N1)C(=O)N[C@@H](CCCN=C(N)N)C(=O)N1CCC[C@@H]1C(=O)NCC(N)=O
inactive: max response [1] -1.22% | Potency [2] | Potency [3]

O=C(O)c1cc(O)c2c(c1)[C@H]([C@H]1c3cc(C(=O)O)cc(O)c3C(=O)c3c(O[C@@H]4O[C@H](CO)[C@@H](O)[C@H](O)[C@H]4O)cccc31)c1cccc(O[C@@H]3O[C@H](CO)[C@@H](O)[C@H](O)[C@H]3O)c1C2=O
inactive: max response [1] -8.85% | Potency [2] | Potency [3]

Nc1ncnc2c1ncn2CCOCP(=O)(O)O
inactive: max response [1] -0.768% | Potency [2] | Potency [3]

COc1cc(C)c(/C=C/C(C)=C/C=C/C(C)=C/C(=O)O)c(C)c1C
inactive: max response [1] 1.95% | Potency [2] | Potency [3]

CC(C)c1nc(N(C)S(C)(=O)=O)nc(-c2ccc(F)cc2)c1/C=C/C(O)CC(O)CC(=O)O (stereo not drawn)
inactive: max response [1] 12% | Potency [2] | Potency [3]

CCCc1ccc(C(=O)O)cc1
inactive: max response [1] 0.792% | Potency [2] | Potency [3]

NC(=S)NS(=O)(=O)c1ccc(N)cc1
inactive: max response [1] 5.02% | Potency [2] | Potency [3]

CC(=O)Nc1c(I)c(C(=O)O)c(I)c(N(C)C(C)=O)c1I
inactive: max response [1] -0.708% | Potency [2] | Potency [3]

CC(O)CN(C)C (stereo not drawn)
inactive: max response [1] -6.61% | Potency [2] | Potency [3]

NC(N)=NCC1COc2ccccc2O1 (stereo not drawn)
inactive: max response [1] -11.6% | Potency [2] | Potency [3]

O=C(O)C1=C(CSc2nnnn2CS(=O)(=O)O)CS[C@@H]2[C@H](NC(=O)[C@H](O)c3ccccc3)C(=O)N12
inactive: max response [1] -5.8% | Potency [2] | Potency [3]

O=C(O)COc1ccccc1/C=N/NC(=O)c1ccncc1
inactive: max response [1] 1.32% | Potency [2] | Potency [3]

Cc1cc(C)c(NC(=O)C[C@H](CC(=O)O)c2cccc3ccccc23)c(C(=O)N2CCC3(CCCC3)CC2)c1
inactive: max response [1] -8.09% | activity, negative = inhibition [2] -1.62% [at 1.88 µM] | Potency [3]

CCN(CC)CCC(=O)N1c2ccccc2Sc2ccc(C(F)(F)F)cc21
inactive: max response [1] -16% | Potency [2] | Potency [3]

FC(F)OC(Cl)C(F)(F)F (stereo not drawn)
inactive: max response [1] -3.13% | Potency [2] | Potency [3]
